PubChem BioAssay AID651958 (The Scripps Research Institute Molecular Screening Center, 2012)
Several values for one entry are separate records, joined by “and”; a condition that tells them apart may be missing. Equal values may be shown once. Among all 370,000 compounds or so, about 2,000 (0.54%) were called active. Cut-off read from the data, not from the text of the source: active = inhibition above about 30%; inactive = the rest. The full list was thinned out, with actives kept by preference.

The compounds below were run on Crimean-Congo hemorrhagic fever virus L polyprotein viral ovarian tumor (vOTU) protease domain (assay: CCHFV vOTU protease inhibitors, primary screen, biochemical, Pep-AMC substrate, fluorescence (AID 651958; note: 0% = vehicle wells with enzyme and 100% = no enzyme wells)). Settings: at 11.5 µM, hits give high values.
In the case of `Cc1nc2ccccc2c(=O)n1-c1ccc(F)c(NC(=O)c2cccs2)c1`, the inhibition is reported as -0.94% (inactive). For `CCC(C)(C)NC(=O)C(c1ccc(O)cc1)N(Cc1ccco1)C(=O)CCC(=O)Nc1ccccn1` (stereo unspecified), the inhibition was 0.91% (inactive). For `O=C(NC1CCN(C(=S)NCc2ccco2)CC1)c1ccc(F)cc1`, the inhibition was 13.2% (inactive). In the case of `CN(Cc1c(F)cccc1Cl)C(=O)COC(=O)Cn1cnc2ccccc2c1=O`, the inhibition is reported as -6.54% (inactive). In the case of `O=C(Nc1ccc(F)cc1)C(=O)c1cn(CC(=O)N2CCOCC2)c2ccccc12`, the inhibition is reported as -0.24% (inactive). In the case of `Cc1cc(C(=O)N/N=C/c2ccc(O)c([N+](=O)[O-])c2)c(C)n1-c1ccc(F)cc1`, the inhibition is reported as 45.6% (active). `CCCS(=O)(=O)NC(=O)C1(C)CCCN(C(=O)c2cc(C)on2)C1` (stereo unspecified) was tested, and the inhibition was -4.97% (inactive). For `COc1cc(C(=O)OCC(=O)NC23CC4CC(CC(C4)C2)C3)cc(OC)c1OC`, the inhibition was 12.9% (inactive). In the case of `Cc1cccc(N(C(=O)c2sc(C)nc2C)C(C(=O)NCC2CCCO2)c2ccccc2)c1` (stereo unspecified), the inhibition is reported as -8.32% (inactive). `CC(C)(C)OC(=O)NCCCCCNC(=O)c1[nH]cnc1C(=O)Nc1nccs1` was tested, and the inhibition was 0.59% (inactive). For `CCN(CC)C(=O)[C@@H]1C=C2c3cccc4[nH]c(Br)c(c34)C[C@H]2N(C)C1`, the inhibition was 33.8% (active). With `O=C(Cn1cc(C(F)(F)F)ccc1=O)Nc1ccc2c(c1)OCCO2` the inhibition was 8.6% (inactive). In the case of `O=C1Nc2ccccc2-n2nnnc2C1N1CCN(c2cccc(C(F)(F)F)n2)CC1` (stereo unspecified), the inhibition is reported as 32.5% (active). For `CC(C)CCNC(=O)Cn1c(=O)oc2cc(S(=O)(=O)N3CC(C)CC(C)C3)ccc21` (stereo unspecified), the inhibition was 7.1% (inactive). In the case of `OCC(CO)(CO)NCc1ccc(-c2ccccc2)cc1`, the inhibition is reported as -4.11% (inactive). `CCOC(=O)N1CCC(NC(=O)Cc2cn(C)c3ccccc23)CC1` was tested, and the inhibition was 3.03% (inactive). `O=C1C=C(NS(=O)(=O)c2ccccc2)C(=O)c2ccccc21` was tested, and the inhibition was 41.9% (active). `COC(=O)c1ccccc1N=Nc1c(C)[nH][nH]c1=O` was tested, and the inhibition was -9.29% (inactive). With `O=C(OCC(=O)c1cccs1)c1ccc([N+](=O)[O-])o1` the inhibition was 31.4% (active). With `Cc1ccc(CSc2nc(-c3ccccc3)c(C#N)c(=O)[nH]2)cc1` the inhibition was 39.9% (active). `O=C(Nc1cc(S(=O)(=O)N2CCOCC2)ccc1N1CCOCC1)c1c(F)cccc1Cl` was tested, and the inhibition was 8.3% (inactive). `Cc1ccc(-n2c(SCC(=O)Nc3cccc4ccccc34)nnc2-c2ccco2)cc1` was tested, and the inhibition was 7.16% (inactive). With `COc1ccc(/C=N/NC(=O)Cn2cc(C(F)(F)F)ccc2=O)cc1` the inhibition was 4.22% (inactive). For `Cc1oc2c(F)c(F)c(F)c(F)c2c1S(=O)(=O)Nc1cccc(C(F)(F)F)c1`, the inhibition was 43.8% (active). `Cn1cccc1C(=O)NC(=O)COC(=O)Cc1coc2ccc3ccccc3c12` was tested, and the inhibition was 5.02% (inactive). `COc1ccccc1C1CC(=O)n2c(nc(-c3ccccc3)c2-c2ccccc2)S1` (stereo unspecified) was tested, and the inhibition was -11.5% (inactive). `CCOC(=O)C1C(c2ccc(O)cc2)NC(=O)NC1(O)C(F)(F)F` (stereo unspecified) was tested, and the inhibition was -18.4% (inactive). With `Cc1cn(C)c(=O)n(C)c1=O` the inhibition was -10.2% (inactive). `COc1ccc(C2=Nc3cc(C)ccc3OC2)cc1` was tested, and the inhibition was 14.7% (inactive). For `CCCNC(=O)c1ccc(N2CCC3(CC2)CC(c2ccc(Cl)cc2)=NO3)c([N+](=O)[O-])c1`, the inhibition was 5.33% (inactive). In the case of `Cc1cc(=O)[nH]c(SCC(=O)Nc2ccc(Cl)cc2C)n1`, the inhibition is reported as -2.3% (inactive). With `Cc1ccc(-n2c(SCC(=O)Nc3cccc4ccccc34)nnc2-c2ccccn2)cc1` the inhibition was -2.55% (inactive). For `Cc1cc(C)nc(-n2ncc3c2CC(c2ccc(C(C)C)cc2)CC3=O)n1` (stereo unspecified), the inhibition was 2.76% (inactive). `CCc1ccc(/C=N/NC(=O)c2ccc(OC3CCCC3)cc2)s1` was tested, and the inhibition was 12.3% (inactive). `Cc1noc(C)c1S(=O)(=O)Nc1ccc(C(=O)O)cc1` was tested, and the inhibition was 7.91% (inactive). `Cc1cccc(C)c1NC(=O)CNC(=O)Cc1ccc(Br)cc1` was tested, and the inhibition was -10.5% (inactive). With `Cc1coc2c(O)cc3c(c12)OC1(N2CCCCC2)C(=O)NCCCC31` (stereo unspecified) the inhibition was 51.9% (active). For `CCN(CC(=O)Nc1c(F)cccc1F)C(=O)c1ccc(-c2ccccc2)cc1`, the inhibition was -7.05% (inactive). With `O=C(OC(C(=O)NC1CCCC1)c1ccc(F)cc1)c1ccno1` (stereo unspecified) the inhibition was -21.1% (inactive). In the case of `CC1CCCN(S(=O)(=O)c2ccc(N(C(=O)c3cnccn3)C(C(=O)NC3CCCCC3)c3cccs3)cc2)C1` (stereo unspecified), the inhibition is reported as 3.18% (inactive). For `Oc1c(CN2CCN(c3ccc(F)cc3)CC2)cc(Cl)c2cccnc12`, the inhibition was 31.6% (active). In the case of `COc1ccc(S(=O)(=O)N(C)C[C@H]2OCc3cnnn3CCCC(=O)N([C@H](C)CO)C[C@H]2C)cc1`, the inhibition is reported as -4.66% (inactive). `CC(C(=O)Nc1ccccc1-c1ccccc1)N1CCOCC1` (stereo unspecified) was tested, and the inhibition was 30% (active). For `CCCSc1nc(NCc2ccco2)c2c3c(sc2n1)COC(C)(CC)C3` (stereo unspecified), the inhibition was 30.9% (active). In the case of `O=C1C2C3C=CC(C4CC34)C2C(=O)N1/N=C/c1ccc(-c2ccccc2[N+](=O)[O-])o1` (stereo unspecified), the inhibition is reported as 13.7% (inactive). With `Cn1c(=NC(=O)c2cnccn2)sc2ccccc21` the inhibition was 36.4% (active). For `Cc1cccc(OCC(=O)Nc2ccc(C(=O)O)cc2NC(=O)COc2cccc(C)c2)c1`, the inhibition was 16.7% (inactive). In the case of `COc1ccc(CN2C(=O)C(CC(=O)NCc3cccc4ccccc34)CC(C(=O)N3CCOCC3)=C2C)cc1` (stereo unspecified), the inhibition is reported as 7.84% (inactive). With `N[C@@H](Cc1ccccc1)C(=O)N1CCOCC1` the inhibition was -2.24% (inactive). For `CN(C)c1ccc(NC(=O)CSc2n[nH]c(-c3ccco3)n2)cc1`, the inhibition was 4.49% (inactive). For `C[C@]12C=CC(=O)C=C1CC[C@@H]1[C@@H]2C(=O)C[C@@]2(C)[C@H]1CC[C@]2(O)C(=O)CO`, the inhibition was 0.7% (inactive) and 3.02% (inactive). `S=C(NCCc1ccccc1)N1CCn2cccc2C1c1ccncc1` (stereo unspecified) was tested, and the inhibition was 20.5% (inactive). In the case of `Cc1cccc(N)c1SC1CCCCC1O` (stereo unspecified), the inhibition is reported as -10% (inactive). With `Cc1cccc(CN2CCC(n3nccc3NC(=O)c3ccccc3C)CC2)n1` the inhibition was -2.72% (inactive). In the case of `N#Cc1cccc(CSc2nnc(CCCO)n2-c2ccccc2)c1`, the inhibition is reported as -2.93% (inactive). `CN1CCCc2cc(C#N)c(=O)[nH]c21` was tested, and the inhibition was -314% (inactive). With `Cc1noc(/C=C/c2ccco2)c1S(=O)(=O)N1CCC(C(=O)Nc2ccc(Cl)cn2)CC1` the inhibition was 2.84% (inactive). `CCCCNS(=O)(=O)c1ccc2nc(SCC(=O)Nc3cc(C)cc(C)c3)[nH]c2c1` was tested, and the inhibition was 4.67% (inactive). For `CCC(C)CCN1CCN=C1N(C)C` (stereo unspecified), the inhibition was 10.6% (inactive). With `Cc1ccc(C(=O)CN2C(=O)NC3(CCc4ccccc43)C2=O)c(C)c1` (stereo unspecified) the inhibition was -4.9% (inactive). `COc1cc(C(=O)N2CCN(C/C=C/c3ccccc3)CC2)cc(OC)c1C` was tested, and the inhibition was 11.4% (inactive). With `Cc1cc(C(=O)COc2ccccc2[N+](=O)[O-])c(C)n1-c1cccc(S(=O)(=O)N2CCOCC2)c1` the inhibition was 15.2% (inactive). With `CCN(N=Nc1nonc1OC)c1nonc1OC` the inhibition was -2.47% (inactive). `O=S(=O)(Nc1ccc(O)c2ccccc12)c1ccc(OC(F)(F)F)cc1` was tested, and the inhibition was 72.5% (active). With `O=C(COC(=O)/C=C/c1ccc(S(=O)(=O)N2CCCCCC2)cc1)NCc1ccccc1Cl` the inhibition was -8.91% (inactive). `COc1cccc(CNC(=O)CCC2CCCN(C(=O)c3ccoc3C)C2)c1` (stereo unspecified) was tested, and the inhibition was -3.63% (inactive). With `COC(=O)[C@]12C[C@H](CC(=O)NCc3ccccc3)C(=O)N(CCC3=CCCCC3)C1=C[C@H](C(C)C)O[C@@H]2C1CC1` the inhibition was 23.1% (inactive). For `CC(C)Oc1ccc(CN2CCC2(C)C(=O)NCc2ccc(C(F)(F)F)cc2)cc1` (stereo unspecified), the inhibition was 35.6% (active). With `O=C(Nc1cccc(S(=O)(=O)N2CCCCC2)c1)c1cncc(Br)c1` the inhibition was 17.5% (inactive). With `O=C(NCc1ccc(F)cc1)c1cc(C2CCCCN2C(=O)c2cccs2)on1` (stereo unspecified) the inhibition was -3.47% (inactive). In the case of `CCOC1=C2CN(S(=O)(=O)c3ccc(C)cc3)[C@H](c3cccs3)C[C@H]2[C@H]2C(=O)N(c3ccccc3)C(=O)[C@H]2C1`, the inhibition is reported as -5.03% (inactive). `CCCCn1ccnc1C(=O)c1cccc(S(=O)(=O)N2c3ccccc3CC2C)c1` (stereo unspecified) was tested, and the inhibition was 26.1% (inactive). In the case of `CCCCCCN1C[C@@H](O)[C@H](n2cc(COC(=O)c3ccccc3)nn2)C[C@@H]1c1ccc(Cl)cc1`, the inhibition is reported as -5.93% (inactive). For `CCOC(=O)C1=C(C)c2ccccc2OC1C(=O)OCC` (stereo unspecified), the inhibition was 16.2% (inactive). For `N#Cc1cccc(C(=O)NCC2CCN(C(=O)C(=O)c3cc4ccccc4o3)CC2)c1`, the inhibition was 5.69% (inactive). For `O=S1(=O)CC(N2CCN(CCO)CC2)CN1Cc1cn(Cc2ccc(Cl)cc2)nn1` (stereo unspecified), the inhibition was -2.07% (inactive). With `Cc1ccc(C2(C(F)(F)F)N=C3Sc4cc(C)cc(C)c4N3C(=O)N2)cc1` (stereo unspecified) the inhibition was -15.2% (inactive). In the case of `COc1ccccc1N=Nc1c(O)[nH]c(=S)[nH]c1=O`, the inhibition is reported as 38.1% (active). In the case of `Oc1ccc(/C=N/Nc2ccc(C(F)(F)F)cn2)cc1O`, the inhibition is reported as 31.3% (active). With `CC(Sc1nncn1C)C(=O)Nc1ccccc1-c1ccccc1` (stereo unspecified) the inhibition was 3.71% (inactive). In the case of `CC(=O)Nc1ccc(SCC(=O)Nc2ccccc2Oc2ccccc2)cc1`, the inhibition is reported as -1.09% (inactive). `COc1ccc(NC(=O)C[C@H]2C(=O)N(CCc3ccccc3)C[C@@H]2C)cc1` was tested, and the inhibition was 29.5% (active). With `COc1ccc(CN2CCC(C)(Oc3cccc(F)c3)C2)c2ccccc12` (stereo unspecified) the inhibition was 10% (inactive). For `O=C(NCc1ccccn1)C1CCN(S(=O)(=O)c2ccc(Br)cc2)CC1`, the inhibition was -7.95% (inactive). `COc1ccc(C(=O)N2CCN(c3ccc(C(C)=O)cc3F)CC2)cc1S(=O)(=O)NC1CC1` was tested, and the inhibition was 12.2% (inactive). For `CC(=O)c1c(N)n(C)c(=O)n(C)c1=O`, the inhibition was 5.25% (inactive).
